Data published in PubChem BioAssay AID602144 (Vanderbilt Specialized Chemistry Center, 2011).
A number with no mark means an inactive call. Active and inactive are the calls of the source. Cut-off read from the data, not from the text of the source: active = remaining activity below about 50%; inactive = the rest.

molecular target: Phospholipase D1 (Homo sapiens) (UniProt Q13393); test: cellular phospholipase D1 activity inhibition – Calu-1 cells, single concentration (AID 602144); details: cellular PLD1 activity, hits give low values;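 note: tested at 200 nM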
Sequence (Q13393 whole entry, looked up): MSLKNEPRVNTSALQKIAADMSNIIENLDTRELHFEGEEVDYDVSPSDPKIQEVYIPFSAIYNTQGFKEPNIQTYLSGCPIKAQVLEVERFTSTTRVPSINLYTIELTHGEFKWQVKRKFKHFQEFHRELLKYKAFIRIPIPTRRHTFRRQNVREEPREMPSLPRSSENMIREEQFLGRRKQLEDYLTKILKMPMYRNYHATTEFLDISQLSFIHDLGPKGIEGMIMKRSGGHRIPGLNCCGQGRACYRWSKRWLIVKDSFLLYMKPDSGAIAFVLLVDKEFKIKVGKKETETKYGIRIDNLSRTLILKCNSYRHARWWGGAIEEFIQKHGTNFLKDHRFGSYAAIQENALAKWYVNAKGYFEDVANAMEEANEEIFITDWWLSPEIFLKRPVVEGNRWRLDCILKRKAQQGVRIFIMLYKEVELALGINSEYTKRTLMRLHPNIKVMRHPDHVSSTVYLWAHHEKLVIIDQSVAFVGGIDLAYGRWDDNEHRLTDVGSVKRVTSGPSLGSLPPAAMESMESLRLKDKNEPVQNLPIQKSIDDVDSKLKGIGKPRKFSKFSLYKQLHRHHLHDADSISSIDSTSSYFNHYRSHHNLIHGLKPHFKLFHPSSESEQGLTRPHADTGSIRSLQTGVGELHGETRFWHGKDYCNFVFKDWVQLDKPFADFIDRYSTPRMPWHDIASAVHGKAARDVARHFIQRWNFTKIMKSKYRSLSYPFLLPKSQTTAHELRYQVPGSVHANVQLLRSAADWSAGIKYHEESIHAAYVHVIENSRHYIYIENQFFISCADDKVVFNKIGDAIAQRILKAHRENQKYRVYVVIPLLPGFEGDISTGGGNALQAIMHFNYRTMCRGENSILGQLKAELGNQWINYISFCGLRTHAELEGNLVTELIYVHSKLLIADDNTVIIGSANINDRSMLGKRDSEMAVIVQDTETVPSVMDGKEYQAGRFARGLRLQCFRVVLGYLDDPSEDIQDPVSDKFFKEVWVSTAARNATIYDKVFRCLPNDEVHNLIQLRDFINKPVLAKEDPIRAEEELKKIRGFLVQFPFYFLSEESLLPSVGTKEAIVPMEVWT
Sequence (Q13393 whole entry, looked up): as above

| SMILES | remaining activity |
| --- | --- |
| CC(C)[C@@H](CN1CCC(n2c(=O)[nH]c3ccccc32)CC1)NC(=O)c1ccc2ccccc2c1 | 84.6% |
| O=C(NCCN1CCN(c2ccccn2)CC1)c1ccc(C(F)(F)F)cc1 | 152% |
| O=C(N[C@@H](Cc1ccccc1)CN1CCC(n2c(=O)[nH]c3ccccc32)CC1)c1cnc2ccccc2c1 | 116% |
| CC(C)[C@@H](CN1CCC(n2c(=O)[nH]c3ccccc32)CC1)NC(=O)c1cc2cc(F)ccc2[nH]1 | 69.6% |
| O=c1[nH]c2ccccc2n1C1CCN(CCNS(=O)(=O)c2cccc3cccnc23)CC1 | 121% |
| O=C(NCCN1CCC(n2c(=O)[nH]c3ccccc32)CC1)N1c2ccccc2Sc2ccccc21 | 89.7% |
| NC1(CN2CCC(n3c(=O)[nH]c4cc(Cl)ccc43)CC2)CCCC1 (tested in a mixture with another compound) | 70.2% |
| O=C(NCCN1CCN(c2ncccn2)CC1)c1ccc(Cl)cc1 | 80.9% |
| COc1ccc(S(=O)(=O)NCCN2CCC(n3c(=O)[nH]c4ccccc43)CC2)cc1OC | 115% |
| C[C@@H](CN1CCC2(CCc3ccccc32)CC1)NC(=O)c1cnc2ccccc2c1 | 129% |
| C[C@@H](CN1CCC2(CCc3ccccc32)CC1)NC(=O)c1ccc2ccccc2c1 | 91.4% |
| O=C(NCCN1CC=C(n2c(=O)[nH]c3ccccc32)CC1)[C@H]1C[C@@H]1c1ccccc1 | 85.3% |
| O=C(NCCN1CCN(c2ccncc2)CC1)c1cc2ccccc2s1 | 147% |
| O=C(c1ccc(Cl)cc1)N1CCC(n2c(=O)[nH]c3cc(Cl)ccc32)CC1 | 79.2% |
| O=C(NCCN1CCC2(C=Cc3ccccc32)CC1)c1cnc2ccccc2c1 | 126% |
| O=C(NCCN1CCC2(CCc3ccccc32)CC1)c1ccc2ccccc2c1 | 124% |
| O=C(NCCN1CCC2(CC1)CNc1ccccc12)c1ccc2ccccc2c1 | 43.9% (active) |
| COc1cccc(N2CCN(CCNC(=O)c3ccc4ccccc4c3)CC2)c1 | 77.7% |
| O=c1[nH]c2ccccc2n1C1CCN(CCNS(=O)(=O)c2cccc(C(F)(F)F)c2)CC1 | 111% |
| C=CCCCCCCCCC(=O)NCCN1CCC(n2c(=O)[nH]c3ccccc32)CC1 | 81.3% |

| SMILES | remaining activity |
| --- | --- |
| O=C1c2ccccc2C(=O)N1CCN1CCC(n2c(=O)[nH]c3cc(Cl)ccc32)CC1 | 107% |
| Cn1c(=O)n(C2CCN(CCNC(=O)c3ccc4ccccc4c3)CC2)c2ccccc21 | 71.6% |
| O=C(NCCN1CCC(n2c(=O)[nH]c3cc(I)ccc32)CC1)c1ccc(Cl)cc1 | 15.6% (active) |
| C[C@@H](CN1CCC(n2c(=O)[nH]c3ccccc32)CC1)NC(=O)CSc1ccccc1 | 48.1% (active) |
| C[C@@H](CN1CCC(n2c(=O)[nH]c3cc(I)ccc32)CC1)NC(=O)c1ccc(Cl)cc1 | 15.5% (active) |
| C[C@@H](CN1CCC(n2c(=O)[nH]c3cc(F)ccc32)CC1)NC(=O)c1ccc(F)c(F)c1 | 19.7% (active) |
| O=c1[nH]c2ccccc2n1C1CCN(CCNS(=O)(=O)c2ccc([N+](=O)[O-])cc2)CC1 | 119% |
| O=C(NCCN1CCN(c2ccncc2)CC1)c1ccc(F)cc1O | 152% |
| O=C(NCCN1CCC(n2c(=O)[nH]c3ccccc32)CC1)c1ccc2cccc3c2c1CC3 | 93.4% |
| O=c1[nH]c2ccccc2n1C1CCN(CCNS(=O)(=O)c2cc(Cl)ccc2Cl)CC1 | 104% |
| C[C@@H](CN1CCC(n2c(=O)[nH]c3ccccc32)CC1)NC(=O)COc1ccccc1 | 28.1% (active) |
| O=c1[nH]c2ccccc2n1C1CCN(CCNS(=O)(=O)c2ccc(Cl)cc2)CC1 | 137% |
| C[C@@H](CN1CCC(n2c(=O)[nH]c3ccc(F)cc32)CC1)NC(=O)c1ccc(F)cc1 | 16% (active) |
| O=c1[nH]c2ccccc2n1C1CCN(CCNC(=S)Nc2ccc(Cl)c(Cl)c2)CC1 | 170% |
| Cn1c(C2CCN(CC3(N)CCCC3)CC2)nc2ccccc21 (tested in a mixture with another compound) | 95% |
| O=C(NCCN1CCC(n2c(=O)[nH]c3ccccc32)CC1)c1cc(-c2ccccc2)no1 | 62.9% |
| CC(=O)c1cccc(NC(=O)NCCN2CCC(n3c(=O)[nH]c4ccccc43)CC2)c1 | 137% |
| O=C(NCCN1CCC(C(=O)NCc2ccc(Cl)cc2)CC1)c1ccc2ccccc2c1 | 99.2% |
| O=C(c1ccc2ccccc2c1)N1CCC2(CC1)C(=O)NCN2c1ccccc1 | 113% |
| O=C(NCCN1CCC(n2c(=O)[nH]c3ccccc32)CC1)c1cccc2ccc3ccccc3c12 | 75.2% |
